These results are taken from PubChem BioAssay AID652039 (The Scripps Research Institute Molecular Screening Center, 2013).

Structures are written as SMILES. The campaign covered roughly 370,000 compounds. About 3,300 (0.89%) were called active.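 Rule for the calls: active = activation above the mean of all tested compounds plus 3 SD, computed per campaign excluding outliers beyond control limits (cut at about 13% in these data); inactive = the rest.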 The sample as a whole holds a higher share of actives than the screen did.

Chain of Kallikrein-7 (Homo sapiens) (P49862 whole entry, looked up): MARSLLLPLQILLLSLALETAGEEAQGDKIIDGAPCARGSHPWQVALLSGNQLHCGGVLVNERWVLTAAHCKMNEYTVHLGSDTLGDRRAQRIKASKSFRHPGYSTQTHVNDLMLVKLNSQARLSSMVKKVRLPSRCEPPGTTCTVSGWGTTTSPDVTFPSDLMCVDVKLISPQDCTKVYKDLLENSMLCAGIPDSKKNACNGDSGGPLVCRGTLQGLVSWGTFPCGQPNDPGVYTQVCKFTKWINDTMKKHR

The assay has as its target Kallikrein-7 (Homo sapiens) (UniProt P49862). Kind of assay: proKLK7 zymogen activators, primary screen, biochemical, fluorescence intensity (AID 652039). The following applies: purified proKLK7, EDANS-DABCYL substrate fluorescence; at 7 µM; stronger effect = higher value; 100% is mature enzyme control, 0% vehicle.
For `COc1ccc(-n2c(SCC(=O)Nc3ccccc3-c3ccccc3)nnc2-c2cccnc2)cc1`, the activation is -0.23% (inactive).
The same measure for `C=C(C)C#CC(Cc1ccccc1)NCC1CC1` (stereo unspecified): 0.49% (inactive); for `CCOC(=O)c1ccc(N2C(=O)CC(N(C)Cc3ccccc3)C2=O)cc1` (stereo unspecified): 0.66% (inactive); for `Cc1ccc(S(=O)(=O)N2CCN(C(=O)c3ccccc3-c3nc4ccccc4s3)CC2)c(C)c1`: -0.15% (inactive).
With `COc1ccc(/C=C2\CC3(OC(C)=O)CCCN2C3)cc1` (stereo unspecified), the activation was 0.04% (inactive).
On to `FC(F)(F)Oc1ccc(-c2cn3cccnc3n2)cc1`, for which the activation was 34.6% (active).
Take `Nc1ccccc1-c1nc2ccncc2[nH]1`: the activation was 86.7% (active).
Turning to `COc1ccc(S[C@]2(C(=O)N(C)C)CC(=O)N(c3ccc(OC)cc3)[C@@H]2c2ccc(OC)cc2)cc1`, the activation was 0.22% (inactive).
Next, `CNC(=O)COC(=O)c1cc(-c2ccc(OC)cc2)nc2ccccc12`: 113% (active); `O=C(/C=C/c1cn(-c2ccccc2)nc1-c1ccc2c(c1)OCCO2)NCCCN1CCOCC1`: -1.99% (inactive); `CCOC(=O)[C@@]12CCC3=C1N(CCC3)C(=O)[C@H](CC(=O)N1CCN(C(=O)c3ccco3)CC1)C2`: 0.06% (inactive).
For the compound `O=S1(=O)c2ccc(Br)cc2OC[C@H](Cc2ccccc2)N1Cc1cn(Cc2ccccc2)nn1`, the activation was -0.03% (inactive).
Take `COc1ccc(-c2cn3cccnc3n2)cc1`: the activation was 73.9% (active).
Next, `CCOC(=O)[C@]12CCCCC/C=C\1N(Cc1ccc(OC)cc1)C(=O)[C@H]2CC(=O)N1CCOCC1`: 0.31% (inactive); `Cc1ccc(NC(=O)c2cc(C)nn2-c2ccccc2)c(C)c1`: 0.15% (inactive).
Consider `O=C(CSc1nc2sc3c(c2c(=O)n1-c1ccccc1)CCCC3)NN=Cc1ccc(OCc2ccccc2)cc1`, for which the activation is -0.01% (inactive).
Next, `CCCCOCCCNC(=O)C[C@H]1C[C@@]2(C(=O)OC)C(=C[C@H](COCc3ccccc3)O[C@@H]2C)N(Cc2cccc3ccccc23)C1=O`: -0.35% (inactive).
Next, `CCOC(=O)CN1C(=O)C(O)(CC(=O)c2ccccn2)c2ccccc21` (stereo unspecified): 0.64% (inactive); `COc1cc2c(cc1OC)C(Nc1ccc(S(N)(=O)=O)cc1)=NC(C)(C)C2`: 0.68% (inactive); `COC(=O)c1c(C)c(C)nc(N)c1C#N`: 33.8% (active).
The same measure for `CC(=O)c1ccc(NC(=O)CSc2nc3ccccc3c(=O)n2CCCN2CCOCC2)cc1`: 0.28% (inactive); for `COP(=O)(O)CNC(=O)OCc1ccccc1`: -0.07% (inactive); for `CCOC(=O)[C@]12CCCC3=C1N(CCC3)C(=O)[C@@H](CC(=O)NCC13CC4CC(CC(C4)C1)C3)C2`: 0.33% (inactive).
As for `COC(=O)c1cc(S(=O)(=O)N2CCN(C(=O)C3CCCO3)CC2)cn1C` (stereo unspecified), the activation was -0.37% (inactive).
The same measure for `CC(C)CNC(=O)OCc1cn(Cc2ccc(F)cc2)nn1`: -0.65% (inactive); for `CN(C(N)=NC(=O)/C=C/c1ccccc1)C(C#Cc1ccccc1)Cc1ccccc1` (stereo unspecified): -0.15% (inactive); for `Cc1ccc(-n2c(=O)c(C#N)cc3c(=O)n4ccccc4nc32)cc1C`: 2.54% (inactive).
The same measure for `Cc1cc(N2CCOCC2)nc2ccc(NC(=S)N3CCN(Cc4ccccc4)CC3)cc12`: 16.8% (active); for `C[C@H](C(=O)N(C)c1ccccc1)[C@@H](O)c1ccc(Cl)cc1`: 0.11% (inactive); for `O=C(NC1CCC1)c1ccc(C#Cc2cccc(F)c2)c[n+]1[O-]`: -0.32% (inactive).
Next, `Cc1cc(C(=O)OCC(=O)NCc2ccco2)c(C)n1-c1ccccc1`: 0.45% (inactive).
Turning to `N#Cc1ccccc1OC[C@@H](O)CN1CCC(C(O)(c2ccccc2)c2ccccc2)CC1`, the activation was 0.62% (inactive).
Next, `O=C(c1ccccc1)c1ccc(-c2ccccc2C(=O)NC2CCCCN(Cc3ccc(Cl)cc3)C2=O)cc1` (stereo unspecified): -0.04% (inactive).
Next, `COc1c(N2CCN(C(=S)Nc3ccccc3F)C(C)C2)c(F)cc2c(=O)c(C(=O)O)cn(C3CC3)c12` (stereo unspecified): 17.9% (active).
Next, `O=C1CCC2(CCC(c3ccc(Cl)cc3)CC2)N1CCO` (stereo unspecified): -0.69% (inactive).
On to `O=C(COc1ccc2c3c(c(=O)oc2c1)CCCC3)NCC(O)c1ccccc1` (stereo unspecified), for which the activation was -0.24% (inactive).
The same measure for `O=C(Nc1nncs1)c1ccccc1NS(=O)(=O)c1cccs1`: 16.3% (active); for `CN(C)CC(=O)N[C@@H]1C[C@@H]2O[C@H](CO)CC[C@@H]2O[C@@H]1CCc1ccc(C#Cc2ccccc2)cc1`: 0.21% (inactive).
Next, `COc1ccc(CNC(=O)C(C)n2nc(C)c3c(C)n(-c4ccccc4)nc3c2=O)c(OC)c1` (stereo unspecified): 0.01% (inactive).
The same measure for `COc1cc(NC(=O)C2CCCN(S(=O)(=O)c3ccc(C(C)(C)C)cc3)C2)cc(OC)c1` (stereo unspecified): 0.22% (inactive); for `CCN1CCCC1CNC(=O)c1cc2cc(OC)c(OC)cc2[nH]1` (stereo unspecified): 17.5% (active).
Regarding `CC(=O)Nc1ccc(OC[C@@H](O)CN2CCC(C(O)(c3ccccc3)c3ccccc3)CC2)cc1`, the activation is 0.22% (inactive).
Next, `COC(=O)[C@H](C(C)C)N(CCc1cn(Cc2ccccc2)nn1)S(=O)(=O)c1ccc(F)cc1Br`: 0.93% (inactive); `NC(N)=Nc1nc(-c2ccccc2)c2cc(Cl)ccc2n1`: 14.3% (active); `Cc1nc(SCC(=O)NC2CCCCC2C)c(C#N)c(C)c1C` (stereo unspecified): -0.08% (inactive).
Next, `COc1ccc2oc(=O)c(C(=O)N3CCCC3)cc2c1`: 21.5% (active).
Next, `O=C(CSc1nnc(-c2cccc(Cl)c2)n1Cc1ccco1)Nc1ccc(OCc2ccccc2)cc1`: 0.41% (inactive); `Cc1ccc(C2=CCN(C)C(=O)N2c2ccc(Cl)cc2)cc1`: 0.11% (inactive); `CN(C)Cc1cn(-c2ccc(-c3noc4c3C(=O)N(CC(=O)N3CCOCC3)CC4)cc2)nn1`: -0.76% (inactive).
With `COc1ccc(CCNC(=O)COc2cc(C)cc3oc(=O)c(C)c(C)c23)cc1OC`, the activation was -0.02% (inactive).
Regarding `CCCCCCc1cc2cc(-c3nnc(-c4cccc(OC)c4)o3)c(=O)oc2cc1O`, the activation is -1.12% (inactive).
With `CN(C)c1ccc(C2Nc3ccccc3C(=O)N2NS(=O)(=O)c2ccccc2)cc1` (stereo unspecified), the activation was 4.94% (inactive).
For the compound `Cc1ccc(-n2c(SCC(=O)Nc3cccc4ccccc34)nnc2-c2ccccn2)cc1`, the activation is -0.1% (inactive).
The same measure for `CC[C@@H](C)[C@H](NC(=O)CCc1c(C)c2cc3c4c(oc3c(C)c2oc1=O)CCCC4)C(=O)O`: -2.12% (inactive); for `CCC(=O)Nc1ccc2c(c1)C(=O)N(C)[C@@H]1CC[C@@H](CC(=O)NCCc3ccccc3)O[C@H]1CO2`: -0.14% (inactive); for `O=C(Nc1ccc(Br)cc1)OCCN1C(=O)CCC12CCC(c1ccccc1)CC2` (stereo unspecified): 0.49% (inactive).
Next, `O=C(OC1CCOC1=O)c1ccc(-c2nc3ccccc3s2)s1` (stereo unspecified): 25.6% (active).
The same measure for `COc1cccc(OCc2cc(/C=N/NC(=O)c3nc(Cl)c(Cl)c(N)c3Cl)ccc2OC)c1`: 48.2% (active); for `Cc1ccc(-n2nc(-c3ccco3)cc2C(=O)NCc2cccnc2)cc1`: 0.09% (inactive); for `COC(=O)[C@]12C[C@H](CC(=O)NCc3cccc4ccccc34)C(=O)N(CCc3ccc(OC)c(OC)c3)C1=C[C@H](C1CCCC1)O[C@@H]2C`: 0.51% (inactive).
Consider `N[C@@H](Cc1ccccc1)C(=O)N1CCC[C@@H]1C(=O)N1CCC2CCN(S(=O)(=O)c3ccccc3)CC21` (stereo partly specified), for which the activation is 0.77% (inactive).
For the compound `NS(=O)(=O)c1ccc(NC(=O)/C=C/c2ccccc2Cl)cc1`, the activation was 3.16% (inactive).
Take `CCc1nnc(NC(=O)CSc2nc3ccccc3c(=O)n2CCCOC)s1`: the activation is 0.09% (inactive).
Turning to `COC(=O)c1cc(S(=O)(=O)N2CCN(c3ccccc3C)CC2)cn1C`, the activation was 0.47% (inactive).
The same measure for `CN(C)CCN1CCN(c2cc(-c3cccc(Cl)c3)nc3ccnn23)CC1`: 18.8% (active); for `Clc1ccc(-c2cccc3nccn23)cc1`: 25% (active).
In the case of `C=CCN1[C@@H](Cc2ccccc2)COc2cccc(N3CCSCC3)c2S1(=O)=O`, the activation was 0.85% (inactive).
On to `COC(=O)[C@]12C[C@H](CC(=O)NCc3ccccc3)C(=O)N(Cc3ccccc3)C1=C[C@H](COCc1ccccc1)O[C@@H]2C`, for which the activation was -0.24% (inactive).
In the case of `CN1C(C(=O)NCc2ccco2)CC2Cn3c(nc4ccccc43)C21` (stereo unspecified), the activation was 0.06% (inactive).
`CC(=O)O[C@@]1(C(C)=O)CCC2[C@H]3C=C(C)C4=CC(=O)CC[C@@]4(C)C3CC[C@]21C` (stereo partly specified): the activation was 0.5% (inactive).
The same measure for `CCc1nc(Nc2ccc3nccnc3c2)c2oc3ccccc3c2n1`: -2.9% (inactive).
Turning to `c1cc(-c2ccc3[nH]ccc3c2)n2ccnc2c1`, the activation is 3.83% (inactive).
Next, `Cc1nc2ccc(N)nc2nc1C`: 55.8% (active).
Next, `Cc1ccc(OCc2nnc(SC/C=C/c3ccccc3)n2Cc2ccco2)cc1`: 0.81% (inactive).
The same measure for `CCCCN1CCN(C(=O)c2ccc3c(c2)NC(=O)C(C)(C)O3)CC1`: 0.18% (inactive); for `Cc1ccc(-c2noc(-c3ccccc3C(=O)NCC3CCCO3)n2)cc1` (stereo unspecified): 0.54% (inactive).
In the case of `Cc1cc(-c2nnc(SCC(=O)Nc3ccc(S(N)(=O)=O)cc3)n2N)n[nH]1`, the activation was -0.95% (inactive).
Regarding `COc1cc2c(cc1OC)C(C(C)C)=NC(C)(C)C2`, the activation is 85.2% (active).
With `O=C(O)c1cccnc1Sc1ncnc2sc3c(c12)CCC3`, the activation is 12.7% (active).
Take `CCCC[C@H](C(=O)N(CC)c1ccccc1)[C@@H](O)c1ccc2ccccc2c1`: the activation is 0.3% (inactive).
On to `CC(=O)N1CCCN(C2=Nc3ccccc3Sc3ccccc32)CC1`, for which the activation was 0.25% (inactive).
Take `O=C(CSc1nnc(-c2ccccc2)n1Cc1ccco1)Nc1ccccc1-c1ccccc1`: the activation was 0.13% (inactive).
Next, `COc1nc(N=C(N)N)nc2c(C)cccc12`: 22.7% (active); `CC(=O)Nc1cc(-c2ccccc2F)cn2c(-c3cccc(C(F)(F)F)c3)cnc12`: -0.51% (inactive).
With `CC(C)N1CCCCC(NC(=O)C(C)(C)C)C1=O` (stereo unspecified), the activation is -0.28% (inactive).
The same measure for `CCOC(=O)c1oc2c(CN3CCN(C)CC3)c(O)ccc2c(=O)c1-c1ccc(Br)cc1`: 0.69% (inactive).
Next, `Cc1ccc(CCn2c3c(c4ccccc42)CN(C)CC3)cn1`: -0.24% (inactive).
Take `CC1(C)CN(c2ccc(-c3ccnc4ncnn34)cc2)C1=O`: the activation was 29.6% (active).
On to `CN(C)[C@H]1CCN(c2cccc3c2S(=O)(=O)N2CC[C@H](C2)O3)C1`, for which the activation is 0.28% (inactive).
`O=C(CSc1nnc(COc2ccccc2)n1-c1ccc(Cl)cc1)Nc1ccc2c(c1)OCO2`: the activation is 0.41% (inactive).
Next, `Cc1cc(=O)oc2c3c(cc(OCC(=O)NCc4ccccn4)c12)OC(C)(C)CC3`: 12.5% (inactive).
Next, `CCCOc1ccc(Oc2c(Cl)cnn(Cc3cccc4ccccc34)c2=O)cc1`: 0.98% (inactive); `Cc1ccc(C2Nc3ccccc3C(=O)N2CCN2CCNC2=O)cc1` (stereo unspecified): 39.3% (active); `O=C(NCc1ccco1)C1CCCN(S(=O)(=O)c2ccc(Cl)s2)C1` (stereo unspecified): -0.13% (inactive).
The same measure for `Cc1ccc(NC(=O)CN(C)C(=O)COC(=O)c2nccnc2N)cc1`: 8.05% (inactive); for `CC(C)(C)C(=O)Nc1cccc(-c2ccc[nH]2)n1`: 0.15% (inactive).
